Assay outcomes from PubChem.
This is a sample that favours compounds with a hit; in the whole collection about 19% have one here.
HT1080 IDH1KD tx = qHTS for induction of synthetic lethality in tumor cells producing 2HG: qHTS for the HT-1080-IDH1KD cell line; HT-1080 IDH1 knockdown viability, ATP luminescence, 48 h; Potency, µM (doses to about 46.1 µM), for inactives: at the highest dose activity, negative = toxicity, usual class: cytotoxic; 2% of 360,000 active;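 further: potency means the concentration at half of the fitted maximal effect; 0% = DMSO wells and -100% = cell-free medium wells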
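After a 2 h attachment period, IDH1KD HT-1080 cells took pin-transferred compound for 48 h at 37 °C; ATP-based luminescence after 10 min room-temperature reagent incubation reported viability.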
DT40 TDP1 CPT = qHTS for Inhibitors of human tyrosyl-DNA phosphodiesterase 1 (TDP1): qHTS in cells in presence of CPT | chicken DT40 Tdp1-/-;hTDP1 cells + 20 nM CPT, ATP luminescence, 48 h | Potency, µM (doses to about 46.2 µM), without a hit: top-dose activity change, negative = growth inhibition, hits mostly inhibitors | 12% of 420,000 active | AID 686979, 2013; further: potency means the concentration at half of the fitted maximal effect; nearly all actives have a fitted effect of over 55% in size
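Cell growth measured by CellTiter-Glo luminescence after a minimum 48 h, 37 C compound exposure with 20 nM CPT in Tdp1-knockout DT40 cells stably expressing hTDP1, seeded 400/well; qHTS titration format.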
DT40 TDP1 no CPT = qHTS for Inhibitors of human tyrosyl-DNA phosphodiesterase 1 (TDP1): qHTS in cells in absence of CPT; DT40 Tdp1-/- hTDP1 cells, no CPT, ATP luminescence, 48 h; Potency, µM (top dose mostly 46.2 µM), without a hit: at the top dose activity change, negative = growth inhibition, most hits filed as inhibitors; 15% of 420,000 active; AID 686978, 2013; further: potency means the concentration at half of the fitted maximal effect; nearly all actives have a fitted effect of over 55% in size
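Growth kinetics read by CellTiter-Glo luminescence after ≥48 hr at 37 °C. Cells: DT40 Tdp1-/- stably carrying human TDP1, 400 per well, compound exposure in the absence of CPT (DMSO vehicle).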
IL-1B inflam inh = qHTS for Inhibitors of Inflammasome Signaling: IL-1-beta AlphaLISA Primary Screen; AID 743279, 2014; THP-1 LPS/ATP IL-1B secretion, AlphaLISA, 16 h; stronger effect = lower value; 4.7% of 360,000 active; activity change, % at 57.5 µM; in the data active means activity change below about -50%; inconclusive means mostly about -30% to -49%
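Secreted IL-1B measured by AlphaLISA bead assay after 16 h compound exposure of THP-1 cells; compounds (final up to 57.5 uM) added 1 h before LPS (250 ng/mL) and ATP (1.25 mM) stimulation; lower signal means less secretion.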
HT1080NT lethal = qHTS for induction of synthetic lethality in tumor cells producing 2HG: qHTS for the HT-1080-NT fibrosarcoma cell line | 1.6% of 360,000 active | HT-1080-NT fibrosarcoma viability, CellTiter-Glo ATP luminescence, 48 h | AID 686970, 2013 | Potency, µM (highest dose often 46.1 µM), for inactives: at the top dose activity, negative = less viability, hits mostly cytotoxic;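 further: NT is the 2HG producing partner of a matched IDH1 knockdown line; potency means the concentration at half of the fitted maximal effect; 0% = DMSO-treated cells and -100% = media-only wells without cells; nearly all actives have a fitted effect of over 55% in size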
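Fibrosarcoma NT cells, 750 per well in 5% FBS RPMI, were exposed to compound for 48 hours. Viability: CellTiter-Glo luminescence.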
The depositor's hits bear a star; ? = inconclusive; · = no result given. Unless noted, the call rests on the fitted dose curve; in most records, active means well fitted curve in the direction sought with a large enough effect; inconclusive means small, poorly fitted or top-dose-only effect, or another doubt; inactive means no such curve, though single readings can be large; an effect the other way counts as inactive or inconclusive. Unless noted, on the % scale 0 is the no-effect control and ±100 the full control effect.

SMILES	HT1080 IDH1KD tx	DT40 TDP1 CPT	DT40 TDP1 no CPT	IL-1B inflam inh	HT1080NT lethal
O=C(Nc1ccc(N2CCCCCC2)cc1)c1ccccc1Cl	8.2µM*	13µM*	16µM*	?	12µM*
CCOC(=O)N1CCN(C(=O)COc2ccc(S(=O)(=O)NC3CCCCC3)cc2C)CC1	-10%	?	18µM*	1	-11%
CCOc1ccc(S(=O)(=O)N(C(C)=O)c2ccc3oc(C)c(C(=O)OC)c3c2)cc1	·	1.3µM*	0.58µM*	·	·
CCOc1cc(C2C(C#N)=C(N)OC(C)=C2C(C)=O)cc(Br)c1O (stereo not drawn)	12%	-9%	-15%	17	10%
C#CCOCCOCCOCCNc1nc(N2CCN(C(=O)Cn3cc(CCO)nn3)CC2)nc(N2CCN(C(=O)[C@H](CCCCN)n3cc(CC(C)O)nn3)CC2)n1 (stereo partly drawn)	5%	4%	15%	36	9%
COc1ccc(NC(=S)N2CCc3ccccc32)cc1OC	11%	?	-6%	-14	-2%
COC(=O)C1(Cc2cc(-c3cccc(Br)c3)no2)CCN(C(=O)OC(C)(C)C)CC1	-17%	?	?	-7	-10%
CCCn1c(CCCNC(=O)c2ccccc2OC)nc2ccccc21	·	?	18µM*	·	·
CC(C(=O)Nc1ccc(Cl)cc1)c1ncc(C(F)(F)F)cc1Cl (stereo not drawn)	-24%	?	?	-12	-18%
COc1ccc(OC)c(NC(=O)CC2SC(=Nc3ccc(F)cc3)N(CCC3=CCCCC3)C2=O)c1 (stereo not drawn)	-6%	?	?	25	-6%
Cn1cc(CCC(=O)NCc2cccc(Cl)c2)c2ccccc21	-5%	-15%	-21%	-22	-18%
COc1ccc(NC(=O)Cn2c(=O)sc3ccccc32)c(OC)c1	1%	-22%	-21%	-25	13%
CCOc1ccc([C@@H]2CC=C(C(=O)O)CN2S(=O)(=O)c2ccc(C)cc2)cc1	5%	-10%	-7%	37	-16%
CN1CCC(=C(c2ccccc2)c2ccc(Br)cc2)CC1	-1%	?	16µM*	-27	-4%
Cc1c(C(c2ccc(C(=O)O)cc2)c2c(C)n(C)n(-c3ccccc3)c2=O)c(=O)n(-c2ccccc2)n1C	16%	10%	-1%	14	9%
CN1/C(=C\C=[N+](C)c2ccccc2)C(C)(C)c2ccccc21	?	1.2µM*	1.3µM*	-95*	7.1µM*
CCCn1c(N)c(N(CCOC)C(=O)CSc2cc(C)c3ccccc3n2)c(=O)[nH]c1=O	1%	21%	-1%	13	-1%
COc1ccc(C2=NN(C(=O)c3ccccc3)C(c3ccccc3)C2)c(O)c1 (stereo not drawn)	-9%	?	18µM*	-2	-17%
CCOCCCNC(=O)c1ccc(N2CC3CC(C2)c2cccc(=O)n2C3)c(NC(=O)Nc2cccc(OC)c2)c1 (stereo not drawn)	0%	6%	-23%	-10	6%
C[C@H]1CN([C@@H](C)CO)C(=O)CCCn2nncc2CO[C@@H]1CN(C)Cc1ccccc1C(F)(F)F	0%	18µM*	-21%	-11	-5%
COc1ccc2ccccc2c1/C=N/NC(=O)c1sc(N)c(C#N)c1C	12%	-3%	?	0	6%
Cc1ccc(NC(=O)c2ccc3c(c2)CCN3S(C)(=O)=O)cc1C	-13%	-110%	?	-18	-20%
Cc1cccc(CSc2nc3c(sc4ccccc43)c(=O)n2CCC(=O)NC(C)C)c1	·	4.6µM*	12µM*	·	·
Cc1ccc(-c2nnc(Nc3ccc(Br)cc3)c3ccccc23)cc1S(=O)(=O)N1CCCCC1	·	-9%	?	·	·
Cc1cc(NC(=O)/C=C/c2cccc(F)c2)n(-c2nc3ccccc3[nH]2)n1	-17%	23µM*	12µM*	0	-8%
SMILES	HT1080 IDH1KD tx	DT40 TDP1 CPT	DT40 TDP1 no CPT	IL-1B inflam inh	HT1080NT lethal
N#Cc1ccc(CN2CCN(C(=O)CCNS(=O)(=O)c3ccc(F)c(Cl)c3)CC2)cc1	-4%	?	18µM*	-6	-10%
O=C(NNC(=O)c1cc2ccccc2o1)c1ccncc1	16%	-6%	9%	25	12%
COc1ccc(CC(=O)Nc2sc3c(c2C(N)=O)CCCC3)cc1	-21%	14%	?	-2	-19%
O=C(CCc1nc2cccnc2n1Cc1ccccc1)NCCc1ccc(Cl)cc1	-11%	?	21µM*	-4	-21%
NS(=O)(=O)c1ccc(NC(=O)c2cc(-c3cc(Cl)ccc3O)n[nH]2)cc1	18µM*	-7%	?	-29	?
COC(=O)CN1C(=O)C(O)(CC(=O)c2ccc(Cl)cc2)c2ccccc21 (stereo not drawn)	1%	?	?	17	?
O=C(C[n+]1cccc2ccccc21)c1ccc([N+](=O)[O-])cc1	?	21µM*	?	55	-2%
CCOC(=O)C(C)Oc1cccc2c(=O)n(CC(=O)NCc3ccco3)ccc12 (stereo not drawn)	1.6µM*	1.6µM*	2.1µM*	-54*	?
Cc1noc2ncnc(N3CCCC(C(=O)Nc4cccc(C(F)(F)F)c4)C3)c12 (stereo not drawn)	·	15µM*	18µM*	·	·
CCN(CC)c1ccc(NC(=O)c2sc3nc4c(cc3c2N)CN(C)CC4)cc1	·	?	16µM*	·	·
O=C(NCc1ccccc1F)C1CC(=O)N(Cc2ccco2)C1 (stereo not drawn)	3%	-2%	-2%	5	5%
C[C@@]12C(=O)Nc3ccc(Cl)cc3C(=O)N1[C@H]1c3ccccc3OC[C@@H]1[C@@H]2c1ccccc1	-24%	?	?	?	-21%
CCOc1ccc2nc(NC(=O)CSCC(=O)Nc3cc(C)on3)sc2c1	-1%	3%	1%	4	3%
CC(=O)NCC1CCCN(Cc2cn(-c3ccccc3F)nc2-c2cc(C)sc2C)C1 (stereo not drawn)	-13%	?	-23%	-56*	4%
Cc1cccc(NC(=S)N2CCC(NC(=O)C3CCCCC3)CC2)c1	13%	-3%	-12%	-3	-7%
O=C(NNc1ccc([N+](=O)[O-])cc1)C12CC3CC(CC(C3)C1)C2	-28%	?	?	-17	?
COc1ccc(OCCN2CCC(C(=O)NC(c3ccc(Cl)cc3)c3cccnc3)CC2)cc1 (stereo not drawn)	21µM*	?	?	-12	?
COc1ccc(C2NC(c3ccc(OC)cc3)C(c3ccccc3)C(=O)C2c2ccccc2)cc1 (stereo not drawn)	-15%	-23%	21µM*	-6	1%
O=C(COC(=O)c1cccc(S(=O)(=O)NCc2ccccc2)c1)c1ccccc1	1%	-4%	-27%	11	5%
O=C(COc1ccc2ccc(=O)oc2c1)Nc1ccc(N2CCCCC2)cc1	5%	?	18µM*	-20	1%
CCCNC(=O)COC(=O)c1cccnc1Nc1ccccc1F	-2%	-27%	16µM*	-9	-1%
CS(=O)(=O)c1ccc([C@@H](O)[C@@H](CO)NC(=O)C(Cl)Cl)cc1	1%	5.8µM*	3.7µM*	-1	-21%
O=C(Nc1ccc(Cl)cc1)C1CCN(S(=O)(=O)c2ccc(Br)s2)CC1	·	?	23µM*	·	·
